The panel holds about 83,000 compounds, 20% with a hit somewhere; the sample as a whole holds those more often.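 48-hour exposure, single concentration, 96-well plates; percent growth endpoint where 0 means no net growth. Active: below 10.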 Activity calls are given as the source filed them.
What follows are molecules tested on MDA-MB-468 breast (assay: NCI-60 one-dose screen, 48 h (100 = growth as untreated, 0 = no growth, -100 = all killed)). Conditions: 10 µM unless noted.

| Structure (SMILES) | growth |
| --- | --- |
| CCOC(=O)C(NC(=O)C(Cl)Cl)C(O)c1ccccc1 (stereo unspecified) | 102% (inactive) |
| COc1cc(NC(C)CN(CC(C)C)C(C)C)c2ncccc2c1 (stereo unspecified) | -15.4% (active) |
| Cc1nn(-c2cc(NC3CCC(O)CC3)c3c(=O)[nH]c(CCC(F)(F)F)cc3c2)c2c1C(=O)CC(C)(C)C2 (stereo unspecified) | 5.19% (active) |
| O=C(Nc1cccc(-c2ccc(N3CCOCC3)nn2)c1)Nc1cccc(C(F)(F)F)c1 | 29.1% (inactive) |
| CCCCCCCCCCCCCCCCCCNC(=O)[C@H]1CSC(c2ccc(F)c(OC)c2)N1 (stereo partly specified) | 44.1% (inactive) |
| COc1ccc(-c2cc(-c3ccccc3)nc(SCCCC(=O)NO)n2)cc1 | -50.5% (active) |
